Screening data (PubChem)
Cruzain inh noDet = qHTS Assay for Promiscuous and Specific Inhibitors of Cruzain (without detergent). Cruzipain (Trypanosoma cruzi), P25779. purified cruzain, Z-FR-AMC fluorescence, no detergent. Potency, µM, without a hit: max response, negative = inhibition, hits mostly inhibitors. actives 2.3% (n = 200,000);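 further: plate controls were enzyme without inhibitor for no effect and buffer without enzyme for full effect; nearly all actives have a fitted effect of over 40% in size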
Target sequence (P25779 123-467 limits assumed): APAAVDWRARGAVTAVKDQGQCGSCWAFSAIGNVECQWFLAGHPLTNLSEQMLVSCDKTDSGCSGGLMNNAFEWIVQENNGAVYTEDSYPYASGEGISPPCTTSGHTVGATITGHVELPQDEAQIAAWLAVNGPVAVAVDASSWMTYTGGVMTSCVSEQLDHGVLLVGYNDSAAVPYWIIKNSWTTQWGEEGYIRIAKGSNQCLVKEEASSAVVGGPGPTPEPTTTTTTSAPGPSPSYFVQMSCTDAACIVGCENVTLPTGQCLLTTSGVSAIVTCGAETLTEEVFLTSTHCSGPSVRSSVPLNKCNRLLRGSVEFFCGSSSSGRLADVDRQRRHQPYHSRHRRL
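Purified cruzain at 1.5 nM, pre-incubated 15 min with compound at room temperature in 100 mM sodium acetate pH 5.5, 5 mM DTT, 0.00005% Triton X-100. Reaction started with 2 uM Z-FR-AMC; AMC fluorescence increase over 60 s gives rate.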
Cruzain inh Det = qHTS Assay for Promiscuous and Specific Inhibitors of Cruzain (with detergent); actives 0.43% (n = 200,000); AID 1478, 2009; purified cruzain, Z-FR-AMC fluorescence, 0.01% Triton; Potency, µM, inactives show max response, negative = inhibition, actives largely listed as inhibitors;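 further: plate controls were neutral wells for no effect and buffer without enzyme for full effect; nearly all actives have a fitted effect of over 40% in size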
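Read-out: AMC fluorescence (360 nm excitation, 450 nm emission), four reads over 2 min, first-to-third difference used. Conditions: cruzain 1.5 nM, Z-FR-AMC 2 uM, pH 5.5 acetate, 5 mM DTT, 0.01% Triton X-100.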
* marks the source's active call; other numbers are inactive results; ? = inconclusive. Most compounds without a hit are left out; they make up all but 2.5% or so of the library. The call rests on the fitted dose curve; in most records, active means well fitted curve in the direction sought with a large enough effect; inconclusive means small, poorly fitted or top-dose-only effect, or another doubt; inactive means no such curve, though single readings can be large; an effect the other way counts as inactive or inconclusive. Potency means the concentration at half of the fitted maximal effect.

SMILES	Cruzain inh noDet	Cruzain inh Det
COc1cc(OC)cc(-c2nc3ccccc3c(=O)o2)c1	16µM*	0%
COc1cccc([C@@H]2Oc3ccc(OC)cc3C(=O)[C@H]2OC(=O)NCc2ccco2)c1	-2%	1%
O=C(OCc1nc2scc(-c3ccccc3)c2c(=O)[nH]1)c1cc(Cl)ccc1[N+](=O)[O-]	32µM*	-4%
C1=C(CCNc2ncnc3c2[nH]c2ccccc23)CCCC1	-23%	-16%
COc1cc(NC(=S)NC(=O)c2c(OC)cccc2OC)ccc1NC(=O)c1cccs1	-14%	-7%
CC(C)CNC(=O)C(=O)Nc1c2c(nn1-c1ccccc1)CS(=O)(=O)C2	-8%	-1%
COC(=O)c1sccc1NC(=S)N1CCCCC1	-2%	-1%
Cc1nn(-c2ccccc2)c(N2CCCC2)c1/C=N/NC(=O)c1cc(-c2cccnc2)nc2ccccc12	24%	-7%
COc1cccc(C(=O)Nc2nc(-c3ccc(Br)cc3)ns2)c1	25µM*	-2%
COc1ccc(NC(=O)C(C)n2nc(C)c3c(C)n(-c4ccccc4)nc3c2=O)cc1Cl (configuration not stated)	19%	-3%
CCOC(=O)C(C)NC(=O)c1cc2c(=O)[nH]c3ccc(C)cc3c2s1 (configuration not stated)	?	3%
COc1ccc(Cl)cc1NC(=O)Nc1ccc(Br)cn1	13µM*	0%
COc1ccccc1-c1cc(-c2cc(Cl)ccc2O)n[nH]1	25µM*	1%
CSc1nc(NCc2ccco2)c2sc3nc(C(C)C)c4c(c3c2n1)CC(C)(C)OC4	-4%	-1%
COc1ccc(-c2ccc(-c3cc(=O)oc4cc(C)cc(C)c34)cc2)cc1	?	0%
CCSC1=NC2(CCN(C(=O)NC3CCCCC3)CC2)N=C1c1ccc(OC)cc1	11%	-6%
NCc1ccc(-c2nc3ccccc3o2)cc1	13µM*	-2%
Cn1c(C(=O)N2CCN(C(=O)c3ccco3)CC2)cc2c(=O)n3ccccc3nc21	?	25µM*
O=C(CN1CCCC1)N/N=C/c1ccc(-c2cccc(Cl)c2)o1	-10%	-12%
O=S(=O)(c1ccccc1)N1CCC[C@@]2(CCN(c3ccccc3)C2)C1	16µM*	-6%
CCc1c(C)sc(NC(=O)c2cc(-c3ccc(OC)c(OC)c3)on2)c1C#N	-8%	-4%
COc1ccc2[nH]c3c(NCCCN4CCCC4=O)ncnc3c2c1	-23%	?
CC(C)Sc1nnc([C@@H](N)Cc2c[nH]c3ccccc23)o1	7%	-2%
COc1cc(/C=N\NC(=O)c2ccc(C)nc2)ccc1OC(=O)c1ccco1	-6%	-5%
COc1ccc(NC(=O)COc2ccc(N(C)S(=O)(=O)c3ccc(C)cc3)cc2)cc1	15%	0%
SMILES	Cruzain inh noDet	Cruzain inh Det
COc1cc2c(cc1NC(=S)Nc1cccc(C(F)(F)F)c1)oc1ccccc12	16µM*	-8%
Oc1ccc(Br)cc1-c1cc(-c2ccccc2)n[nH]1	-15%	-14%
O=C1c2cccc3c([N+](=O)[O-])ccc(c23)C(=O)N1c1ccccn1	-4%	-11%
Cc1cc(C)c(S(=O)(=O)Nc2ccc(-c3ccc(N4CCCCC4)nn3)cc2)c(C)c1	-4%	-5%
Cc1c(C)n(Cc2ccccc2)c2ccc(C(=O)NCc3ccco3)cc12	?	-5%
Cc1cc(C)cc(OCC(=O)Nc2cccc3cccnc23)c1	-8%	-5%
COc1cccc(-n2c(SCc3ccc(F)cc3)nc3c([nH]c4ccccc43)c2=O)c1	10µM*	-1%
CCOc1ccc(C2=C(C=Nc3c(C)n(C)n(-c4ccccc4)c3=O)C(c3ccc(F)cc3)c3ccccc3O2)cc1 (configuration not stated)	3.2µM*	4%
COc1ccc(/C=N/NC(=O)CCSc2nc3ccccc3s2)cc1OC	?	-10%
Cc1ccccc1Nc1c(-c2cccs2)nc2cccc(C)n12	-4%	-16%
CSc1nnc2c3cc(F)ccc3n(Cc3ccccc3)c2n1	-16%	-29%
CCOC(=O)c1sc(-c2ccccc2)cc1N	-8%	-12%
Cc1ccccc1OCCC(=O)NCCc1ccc(S(N)(=O)=O)cc1	9%	0%
COc1cc(NC(=S)NC(=O)c2ccc(F)cc2)ccc1NC(=O)c1ccco1	?	2%
CCc1ccc(NC(=O)c2ccc3c(c2)c(C)c(C)n3Cc2ccccc2)cc1	13µM*	2%
COc1ccc(/C=N/Nc2nc(-c3cccc(S(=O)(=O)N4CCCC4)c3)cs2)cc1OC	-29%	-16%
COc1ccc(-c2c3c(=O)n(C)c(=O)n(C)c3c3c(-c4ccc(C)cc4)nc4ccccc4n23)cc1	11%	-2%
Cc1cc(Nc2cc(F)ccc2C)nc(-n2nc(C)cc2C)n1	2%	2%
COc1cccc(/C=C2/SC(=O)N(CC(=O)N3CCc4ccccc4C3)C2=O)c1OCC(=O)O	?	-1%
CCOC(=O)NC(=O)CSc1nc(C)cc(C(F)(F)F)c1C#N	0%	-3%
CCOC(=O)c1c(-c2ccc(C)o2)csc1NC(=S)NC(=O)c1cccs1	25µM*	-1%
Cc1ccc(S(=O)(=O)N(C)c2ccc(OCC(=O)Nc3nc4c(ccc5ccccc54)s3)cc2)cc1	4µM*	-1%
CN(C)S(=O)(=O)c1ccc(N2CCCC2)c(C(=O)Nc2nc3c(ccc4ccccc43)s2)c1	7.9µM*	-4%
O=c1[nH]c2ccc(Cl)cc2c(O)c1-c1ccccc1	0%	1%
CC(C)c1ccc(NC(=O)CSC2=Nc3ccccc3C3=NC(CCC(=O)NCc4ccco4)C(=O)N23)cc1 (configuration not stated)	?	-1%
SMILES	Cruzain inh noDet	Cruzain inh Det
COc1ccc(/C=c2\sc3nc(-c4ccccc4)c(-c4ccccc4)n3c2=O)cc1OC	?	-19%
CC(=O)c1ccc2c(c1)Nc1ccccc1S2	25µM*	1%
Cc1ccc(-c2cc3nc(-c4ccccc4)cc(C(F)(F)F)n3n2)cc1	-2%	-2%
Cc1nn(C)c(Cl)c1S(=O)(=O)N[C@@H](c1ccccc1)[C@]1(C)C[C@H]1[C@@H](C)C(=O)Nc1ccc2ccccc2c1	16%	-4%
COc1cccc(C(=O)Nc2ccc3nc(SCC(=O)N4CCc5ccccc54)sc3c2)c1	13µM*	-3%
Cc1ccc(S(=O)(=O)ON2C(=O)c3ccccc3C2=O)c(C)c1	16µM*	13µM*
COc1cc(OC)c(C2Nc3c(C)cccc3-c3cc(C)nn32)cc1OC (configuration not stated)	7%	-1%
Cc1ccc(NC(=O)CSc2nnc(COc3ccc(Cl)cc3)o2)c(C)c1	-10%	-1%
O=C(N/N=C/c1cccc([N+](=O)[O-])c1)c1cc2c(ccc3ccccc32)o1	10µM*	-13%
CCOc1ccc2cc(C#N)c(SCC(=O)NC(C)CC)nc2c1 (configuration not stated)	13µM*	3%
O=C(c1ccc(S(=O)(=O)N2CCCCC2)cc1)c1nnc(-c2ccc(Cl)cc2)o1	-13%	2%
COc1ccc(NS(=O)(=O)c2ccc3nc(COc4ccc5ccccc5c4)[nH]c3c2)cc1	?	5%
Cc1cccc(NC(=O)CN(C)S(=O)(=O)c2ccc3c(c2)c(=O)n(C)c(=O)n3C)c1	-3%	1%
